{
  "source": "paper PMC12136788",
  "binders": {"B1": {"name": "chr8:73046310:73046411:+|3pUTR|ENSG00000147601|msi1|FALSE|unique (ssRNA)", "RNA": "GGGAGUUCUACAGUCCGACGAUCUUGUAUUCUUUAAGAACCUUAUUUUGAUAAAAUGUAAAUUUGUUGAACCCUGCCACAUUUAGUAUCCCCACCCCCAAAUCCUGUUCCAAUGAAAAAAUUAAAACCUGAUACGAAAAAAAACAACAGAGGAUUGAGCAUCA"}, "B2": {"name": "chr2:96301550:96301651:-|CDS|ENSG00000144028|msi1|FALSE|unique (ssRNA)", "RNA": "GGGAGUUCUACAGUCCGACGAUCAAGGCGAAAGGAGAUUGACCUGCUGCUGGGUCAAACAGAUGAUACCAGAUACCAUGUGCUAGUGAACCUGGGCAAAAAGAUCACAGACUAUGGUGGAGAUAAGGAAAUCCAAAAUAUGGGCAACAGAGGAUUGAGCAUCA"}, "B3": {"name": "chr7:76302746:76302847:+|CDS|ENSG00000106211|unk|total|mutant (ssRNA)", "RNA": "GGGAGUUCUACAGUCCGACGAUCGUCCCCUUCUCGCUCCUGCGGGGCCCCAGCUGGGACCCCUUCCGCGACUGGUACCCGCACCGCCGCCUCUUCGACCAGGCCUUCGGGCUGCCCCGGCUGCCGGAGGAGUGGUCGCAGUGGCAACAGAGGAUUGAGCAUCA"}, "B4": {"name": "chr7:56101660:56101848:-|3pUTR|ENSG00000106153|msi1|total|mutant (ssRNA)", "RNA": "GGGAGUUCUACAGUCCGACGAUCUGGAGAGAUGGAAAAUCAGCUCUCAUAACUAAGUUAAUUCCGUAUAAAAACCGAAUUGACCGUGAGGGUAUAAAGUGUAACCAUCAGUUAAACCUCUCCUGUCAUUCCUGGCUUCCUUGCCAACAGAGGAUUGAGCAUCA"}, "B5": {"name": "chr11:2928445:2928542:-|3pUTR|ENSG00000181649|msi1_unk|FALSE|overlapping (ssRNA)", "RNA": "GGGAGUUCUACAGUCCGACGAUCAUUGGACUAUCUAAUAUCUAUGUAUUUAUUUCGCUGGUUCUUUGUAGUCACAUAUUUUAUAGUCUUAAUAUCUUGUUUUUGCAUCACUGUGCCCAUUGCAAAUAAAUCACUUGGCCAGUUCAACAGAGGAUUGAGCAUCA"}, "B6": {"name": "ENSG00000070961:be:win_1401|CDS|ENSG00000070961|bound_else_gene|NA|bound_elsewhere_windowed (ssRNA)", "RNA": "GGGAGUUCUACAGUCCGACGAUCAAAUGCUACAGCUAUUUGUUCAGAUAAAACAGGAACUUUGACAAUGAACAGAAUGACAGUCGUUCAAGCUUACAUAAAUGAAAAACAUUAUAAAAAGGUUCCUGAACCAGAAGCUAUUCCCAACAGAGGAUUGAGCAUCA"}},
  "note": "Whole data set: some 5,800 sequences, median “enrichment r” near 0.68, cut for the highest 2% near 11. The sample as a whole holds a higher share of the highest values than the screen did.",
  "data": [
    {"molecular_target": "T1, UNK ZnF1-6 (called full-length) (human, UniProt Q9C0B0 30-357)", "T1 sequence": "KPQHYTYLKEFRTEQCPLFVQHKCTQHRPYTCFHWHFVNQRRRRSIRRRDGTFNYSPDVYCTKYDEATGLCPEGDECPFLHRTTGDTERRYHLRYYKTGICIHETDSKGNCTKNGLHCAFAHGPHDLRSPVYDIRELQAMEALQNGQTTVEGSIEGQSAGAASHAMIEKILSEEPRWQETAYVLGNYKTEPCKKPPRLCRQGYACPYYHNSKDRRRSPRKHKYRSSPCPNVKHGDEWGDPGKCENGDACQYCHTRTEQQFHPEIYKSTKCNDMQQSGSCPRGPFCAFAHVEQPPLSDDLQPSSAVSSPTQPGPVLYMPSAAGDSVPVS", "assay": "nsRBNS (natural sequence RNA bind-n-seq); RBNS binding buffer (assumed for nsRBNS): 25 mM Tris pH 7.5, 150 mM KCl, 3 mM MgCl2, 0.01% Triton X-100, 500 ug/ml BSA, 20 U/ml SUPERase-In, 4 C; UNK is unkempt and MSI1 is Musashi-1; names of the RNAs are library labels; protein concentration not given here; high values mean tight binding", "units": {"binding signal": "enrichment R"}, "values": [
      {"binder": "B1", "binding signal": 2.26},
      {"binder": "B2", "binding signal": 0.578},
      {"binder": "B3", "binding signal": 2.16},
      {"binder": "B4", "binding signal": 0.253},
      {"binder": "B5", "binding signal": 5.74},
      {"binder": "B6", "binding signal": 0.274}
    ]}
  ]
}
